Assay in all cases: NCI-60 one-dose screen, 48 h (100 = growth as untreated, 0 = no growth, -100 = all killed)
What all share (settings): 10 µM unless noted

The subject of assay [1] is SR leukemia.
Assay [2] relates to RPMI-8226 leukemia.
Assay [3] deals with OVCAR-8 ovarian.
Assay [4] relates to OVCAR-5 ovarian.
The test system of assay [5] is OVCAR-4 ovarian.
The test system of assay [6] is SK-OV-3 ovarian.
Assay [7] concerns IGROV1 ovarian.
The test system of assay [8] is OVCAR-3 ovarian.
In assay [9] the test system is HS 578T breast.
Assay [10] relates to NCI/ADR-RES ovarian.
The test system of assay [11] is T-47D breast.
For assay [12], the system named is BT-549 breast.
Assay [13] relates to MDA-MB-435 melanoma.
Assay [14] relates to SW-620 colon.
For assay [15], the system named is MCF7 breast.
Assay [16] relates to HCT-116 colon.
Assay [17] relates to HCC-2998 colon.
Assay [18] concerns KM12 colon.

Eight compounds from PubChem BioAssay (NCI) can be followed below.

The structures appear in SMILES notation. The panel holds about 83,000 compounds, 20% with a hit somewhere; the sample as a whole holds those more often.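 Step 1: grow cells in 96-well plates. Step 2: add test compound at a single concentration. Step 3: incubate 48 h. Step 4: record percent growth.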 A number with no mark means an inactive call. Active and inactive are the calls of the source. The calls were made as follows: active = growth percent below 10; inactive = the rest.

As to `COc1ccccc1-n1c(-c2cc(O)ccc2C)cn2c3c(=O)[nH]c(=O)n(C)c3nc12`, the growth in [1] is 86.2%; in assay [2], 90.7%; in assay [3], 66.5%; in assay [4], 95.3%; in assay [5], 98.2%; in [6], 47.4%. The growth in assay [7] is 10.3%; in assay [8], 65.3%; in [9], 20.4%; in assay [10] it was 101%; in [11], 87.8%; in [12], 100%. Further, the growth is 104% in [13]; 106% in assay [14]; 84.1% in [15]; 86.5% in assay [16]; 98.6% in [17]; 108% in assay [18].

Take `N#Cc1c(-c2cccc([N+](=O)[O-])c2)cc(-c2ccc(Nc3nc(Nc4ccc(F)cc4)nc(Nc4ccc(F)cc4)n3)cc2)nc1N`: the growth was 62.9% in assay [1]; 52.3% in [2]; 89.1% in assay [3]; 102% in [4]; 114% in assay [5]; 143% in [6]. The growth in assay [7] is 90.9%; in assay [8], 100%; in assay [9], 87.9%; in [10], 101%; in assay [11], 115%; in assay [12], 173%. Besides, the growth was 112% in assay [13]; 108% in [14]; 291% in assay [15]; 108% in [16]; 113% in assay [17]; 114% in [18].

In the case of `CCn1c2ccc(O)cc2c2c(C)c3c[n+](C(C)C)ccc3c(C)c21`, the growth in assay [1] is 11.9%; in assay [2], 27.8%; in assay [3], 37.6%; in assay [4], 83.6%; in assay [5], 43.2%; in assay [6], 89.8%. Besides, the growth in [7] was 50.8%; in [8], 19.5%; in assay [9] it was 34.8%; in assay [10], 66.5%; in [11] it was -15.4% (active); in [12], 9.02% (active). The growth is 28.5% in assay [13]; 25.6% in assay [14]; 17.8% in assay [15]; 37.3% in assay [16]; 42.6% in assay [17]; 15% in assay [18].

Take `CC1(C)CCC(S(=O)(=O)c2ccc3c(c2)/C(=N\O)c2cc(S(=O)(=O)N4CCN(c5ccc(F)cc5O)CC4)ccc2-3)CC1`: the growth is -48.5% (active) in [1]; -45.9% (active) in assay [2]; -71.7% (active) in assay [3]; -69.3% (active) in assay [4]; -94% (active) in assay [5]; -98.5% (active) in assay [6]. Besides, the growth in assay [7] is -38.4% (active); in assay [8] it was -83.4% (active); in [9], -54.1% (active); in [10], -3.41% (active); in assay [11] it was -90.6% (active); in assay [12], -86.7% (active). In addition, the growth in [13] is -92.3% (active); in assay [14], -81.5% (active); in assay [15], -67.9% (active); in assay [16], -96.6% (active); in [17], -92.1% (active); in [18] it was -90.3% (active).

For the compound `O=C(CN1CCN(c2cc3c(cc2F)c(=O)c(C(=O)O)cn3C2CC2)CC1)N/N=C/c1ccncc1`, the growth was 107% in [1]; 93.2% in assay [2]; 97.5% in [3]; 98.2% in assay [4]; 98.9% in assay [5]; 102% in [6]. Moreover, the growth is 108% in assay [7]; 96.9% in assay [8]; 101% in assay [9]; 107% in [10]; 96.8% in assay [11]; 95.7% in assay [12]. Also, the growth in assay [13] was 97.5%; in [14] it was 97.4%; in assay [15], 92.4%; in [16], 104%; in [18], 101%.

For the compound `CCCCNC1=C(OCC)C(=O)c2ccccc2C1=O`, the growth was 112% in [1]; 88.1% in assay [2]; 101% in [3]; 150% in assay [4]; 94.3% in assay [5]; 119% in assay [6]. Besides, the growth is 115% in assay [7]; 98.3% in [8]; 84.2% in [9]; 97.3% in [10]; 89.6% in assay [11]; 76.5% in assay [12]. Further, the growth in assay [13] is 96.8%; in assay [14] it was 104%; in [15] it was 76.3%; in assay [16], 80.3%; in assay [18], 93.7%.

As to `CCN(CC)c1ccc(/C=C\c2cc(C)c3cc(C)ccc3n2)cc1`, the growth in assay [1] is 34.2%; in assay [2], 17.3%; in [3], 34.8%; in assay [4], 70.9%; in assay [5], 50.4%; in assay [6] it was 40.1%. The growth in assay [7] is 22%; in [8] it was 33.4%; in [9], 42.5%; in assay [10], -4.28% (active); in assay [11] it was -22.3% (active); in assay [12], -11.5% (active). Moreover, the growth in [13] was 3.36% (active); in [14] it was 23.1%; in assay [15], 19.9%; in assay [16], 6.6% (active); in assay [18], 27.1%.

As for `NC(=O)c1ccc(NC(=O)c2oc3ccccc3c2-c2cnn(-c3ccccc3)c2)cc1`, the growth in [1] is 15.9% [50 µM]; in [2], 17.6% [50 µM]; in assay [3], 13.4% [50 µM]; in assay [4] it was -6.33% [50 µM] (active); in assay [5], -30.5% [50 µM] (active); in assay [6], 62.4% [50 µM]. Also, the growth in [7] was 10.6% [50 µM]; in assay [8], 1.08% [50 µM] (active); in assay [9], 5.15% [50 µM] (active); in assay [10] it was -3.84% [50 µM] (active); in [11], 49.8% [50 µM]; in assay [12], 22.2% [50 µM]. Besides, the growth in assay [13] is 37.7% [50 µM]; in assay [14], 12.8% [50 µM]; in assay [15] it was -1.73% [50 µM] (active); in assay [16], 9.74% [50 µM] (active); in assay [18] it was 34.1% [50 µM].
